We go through two molecules from the supplement of paper PMC8728848.

Holding throughout (test): glycan array binding signal (z-score within array); higher = stronger binding
Holding throughout (conditions): glycan notation: IUPAC condensed, linker removed

Assay [1] addresses Fuc(a1-2)Gal(b1-4)GlcNAc6S. The method in brief:
(§1)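 The binding signal is a Z-score computed within each array. Data were drawn from 3228 arrays in the Consortium for Functional Glycomics database, restricted to those with a known protein sequence. Scores were averaged over arrays of the same protein sequence at different concentrations or buffers, and over linkers, and negative values can be taken as non-binding.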

The target of assay [2] is Fuc(a1-2)Gal(b1-4)[Fuc(a1-3)]GalNAc(b1-3)Gal(b1-4)[Fuc(a1-3)]GlcNAc(b1-3)Gal(b1-4)[Fuc(a1-3)]GalNAc. A digest of the protocol:
as §1

Assay [3] addresses Fuc(a1-2)[GalNAc(a1-3)]Gal(b1-4)GlcNAc. A digest of the protocol:
as §1

The next assay addresses Gal(a1-3)Gal(b1-4)GlcNAc. A digest of the protocol:
as §1

In assay [4] the target is Gal(b1-4)GalNAc(b1-3)[Fuc(a1-2)]Gal(b1-4)GlcNAc. A digest of the protocol: as §1
Assay [5] concerns the target Gal(b1-4)GlcNAc(b1-6)GalNAc. A digest of the protocol: as §1
For the next assay, the target named is Gal3S(b1-4)GlcNAc. The method in brief: as §1
A further assay has as its target Gal3S(b1-4)GlcNAc6S. The method in brief:
as §1

For the next assay, the target named is Gal4S(b1-4)GlcNAc. The method in brief:
as §1

Assay [6] has as its target GlcNAc(b1-3)[GlcNAc(b1-6)]GlcNAc. A digest of the protocol:
as §1

Assay [7] deals with Man(a1-2)Man(a1-2)Man(a1-6)[Man(a1-3)]Man. The method in brief:
as §1

The next assay has as its target Neu5Ac(a2-3)Gal. The method in brief: as §1
Assay [8] deals with Neu5Ac(a2-3)Gal(b1-4)GlcNAc6S. A digest of the protocol: as §1
Assay [9] addresses Neu5Ac(a2-3)Gal(b1-4)[Fuc(a1-3)]GlcNAc6S. A digest of the protocol: as §1
In assay [10] the target is Neu5Ac(a2-8)Neu5Ac(a2-8)Neu5Ac(a2-3)Gal(b1-4)Glc. A digest of the protocol:
as §1

For assay [11], the target named is Neu5Ac9Ac(a2-6)Gal(b1-4)GlcNAc. The method in brief:
as §1

Assay [12] concerns the target GlcNAc(b1-3)[GlcNAc(b1-6)]GalNAc. The method in brief: as §1
For the next assay, the target named is GlcNAc(b1-6)GalNAc. The method in brief:
as §1

For assay [13], the target named is GlcNAc6S(b1-3)Gal(b1-4)GlcNAc. The method in brief:
as §1

The target in assay [14] is Neu5Ac(a2-3)Gal(b1-3)GalNAc6S. The method in brief:
as §1

In assay [15] the target is Neu5Ac(a2-3)Gal(b1-3)GlcNAc(b1-6)GalNAc. A digest of the protocol:
as §1

In assay [16] the target is Neu5Ac(a2-3)Gal(b1-3)[Neu5Ac(a2-6)]GalNAc. The method in brief:
as §1

Assay [17] concerns the target Neu5Ac(a2-3)Gal(b1-4)GlcNAc(b1-6)[Gal(b1-3)]GalNAc. The method in brief:
as §1

Assay [18] addresses Neu5Ac(a2-3)Gal(b1-4)[Fuc(a1-3)]GlcNAc(b1-2)Man. The method in brief:
as §1

Assay [19] concerns the target Neu5Ac(a2-3)Gal(b1-4)[Fuc(a1-3)]GlcNAc(b1-6)[Gal(b1-3)]GalNAc. The method in brief:
as §1

Assay [20] addresses Neu5Ac(a2-6)Gal(b1-4)GlcNAc(b1-2)Man(a1-6)[Man(a1-3)]Man(b1-4)GlcNAc(b1-4)GlcNAc. A digest of the protocol:
as §1

Assay [21] has as its target Neu5Ac(a2-6)Gal(b1-4)GlcNAc(b1-2)[Neu5Ac(a2-6)Gal(b1-4)GlcNAc(b1-4)]Man(a1-3)[GlcNAc(b1-4)][Neu5Ac(a2-6)Gal(b1-4)GlcNAc(b1-4)Man(a1-6)]Man(b1-4)GlcNAc(b1-4)GlcNAc. A digest of the protocol:
as §1

Assay [22] addresses Neu5Ac(a2-8)Neu5Ac(a2-3)Gal(b1-4)Glc. A digest of the protocol:
as §1

Assay [23] has as its target Neu5Gc(a2-8)Neu5Gc(a2-6)Gal(b1-4)GlcNAc. A digest of the protocol:
as §1

In assay [24] the target is Neu5Gc(b2-6)Gal(b1-4)GlcNAc. A digest of the protocol:
as §1

This excerpt belongs to a sample that is enriched for the strongest signals.

B1: STA (Solanum tuberosum) (protein)
chain: NASAPLPYPQCGLKKGGGKCIKTGECCSIWGWCGTTSDYCAPGYCQKQCPGPYPQGRCGWQANGKSCPTGTGQCCSNAGWCGTTSDYCAPNNCQSQCKLPPPPPSPPPPPPSPPPPSPPPPPPSPPPPSPSPPPPPPSPPPPSPPPPSPPPPSPPPPPSPSPPPPPPSPPPPPPPLPYPQCGMKKGGGKCIKTGECCSIWGWCGTTSKYCSPGYCQMQCPDPYPEGRCGWQANGKSCPTGTGQCCSNAGWCGTTSAYCAPVNCQAQCNTTTLTSPIKNRMRGIESFMLNVV
As to B1, the “glycan array binding signal (z-score)” value was 0.551 in assay [1]; -0.504 in assay [2]; 2.86 in assay [3]; 3.27 in the assay with Gal(a1-3)Gal(b1-4)GlcNAc; 0.033 in [4]; 2.69 in [5]. For the same molecule, the “glycan array binding signal (z-score)” value with Gal3S(b1-4)GlcNAc was 2.55; with Gal3S(b1-4)GlcNAc6S it was 2.58; with Gal4S(b1-4)GlcNAc, 3.08; in assay [6], -0.269; in [7], -0.506; in the assay with Neu5Ac(a2-3)Gal, -0.507. The “glycan array binding signal (z-score)” value in [8] is 3.23; in assay [9], -0.49; in assay [10] it was -0.5; in [11], -0.498.

B2: DC-ASGPR-short (Homo sapiens) (protein)
chain: MTRTYENFQYLENKVKVQGFKNGPLPLQSLLQRLRSGPCHLLLSLGLGLLLLVIICVVGFQNSKFQRDLVTLRTDFSNFTSNTVAEIQALTSQGSSLEETIASLKAEVEGFKQERQAVHSEMLLRVQQLVQDLKKLTCQVATLNNNASTEGTCCPVNWVEHQDSCYWFSHSGMSWAEAEKYCQLKNAHLVVINSREEQNFVQKYLGSAYTWMGLSDPEGAWKWVDGTDYATGFQNWKPGQPDDWQGHGLGGGEDCAHFHPDGRWNDDVCQRPYHWVCEAGLGQTSQESH
Regarding B2, the “glycan array binding signal (z-score)” value was -0.234 in assay [12]; 4.64 with GlcNAc(b1-6)GalNAc; -0.27 in [13]; -0.279 in assay [14]; 5.92 in assay [15]; -0.224 in assay [16]. In addition, the “glycan array binding signal (z-score)” value in assay [17] was -0.283; in assay [18], -0.238; in assay [19], -0.285; in assay [20], -0.288; in assay [21], -0.34; in assay [22] it was -0.277. Also, the “glycan array binding signal (z-score)” value in assay [23] was -0.279; in assay [24], -0.278.
